This is a sample that favours compounds with a hit; in the whole collection about 19% have one here.
IL1B secr inh: qHTS for Inhibitors of Inflammasome Signaling: IL-1-beta AlphaLISA Primary Screen | THP-1 LPS/ATP IL-1B secretion, AlphaLISA, 16 h; active compounds read low | 360,000 tested, 4.7% active | activity change, % at 57.5 µM; in the data active = activity change below about -50%; inconclusive = mostly about -30% to -49%; also: % is scaled to controls: 0 for no effect and ±100 for the full control effect
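Secreted IL-1B measured by AlphaLISA bead assay after 16 h compound exposure of THP-1 cells; compounds (final up to 57.5 uM) added 1 h before LPS (250 ng/mL) and ATP (1.25 mM) stimulation; lower signal means less secretion.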
TDP1 cell noCPT: qHTS for Inhibitors of human tyrosyl-DNA phosphodiesterase 1 (TDP1): qHTS in cells in absence of CPT | 420,000 tested, 15% active | Potency, µM (highest dose often 46.2 µM), inactives show at the highest dose activity change, negative = growth inhibition, hits mostly inhibitors | DT40 Tdp1-/- hTDP1 cells, no CPT, ATP luminescence, 48 h; also: potency is read from the fitted curve at half-maximal effect; % is scaled to controls: 0 for no effect and ±100 for the full control effect; nearly all actives have a fitted effect of over 55% in size
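Cells were dispensed at 400 per well, compounds added by pin tool, plates incubated ≥48 hr at 37 °C, then CellTiter-Glo added for 30 min at room temperature before luminescence reading. Line: DT40 Tdp1-/- complemented with hTDP1; camptothecin omitted.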
S-ASM inh: Inhibitors of Secretory Acid Sphingomyelinase (S-ASM): qHTS; AID 504937, 2011; Sphingomyelin phosphodiesterase (Homo sapiens), P17405; Potency, µM (doses to about 57.5 µM), for the others: at the top dose activity change, negative = inhibition, hits mostly inhibitors; placental ASM, HMU-PC fluorogenic substrate, 60 min; 340,000 tested, 0.006% active; also: potency is read from the fitted curve at half-maximal effect
Target sequence (P17405 47-631 limits assumed): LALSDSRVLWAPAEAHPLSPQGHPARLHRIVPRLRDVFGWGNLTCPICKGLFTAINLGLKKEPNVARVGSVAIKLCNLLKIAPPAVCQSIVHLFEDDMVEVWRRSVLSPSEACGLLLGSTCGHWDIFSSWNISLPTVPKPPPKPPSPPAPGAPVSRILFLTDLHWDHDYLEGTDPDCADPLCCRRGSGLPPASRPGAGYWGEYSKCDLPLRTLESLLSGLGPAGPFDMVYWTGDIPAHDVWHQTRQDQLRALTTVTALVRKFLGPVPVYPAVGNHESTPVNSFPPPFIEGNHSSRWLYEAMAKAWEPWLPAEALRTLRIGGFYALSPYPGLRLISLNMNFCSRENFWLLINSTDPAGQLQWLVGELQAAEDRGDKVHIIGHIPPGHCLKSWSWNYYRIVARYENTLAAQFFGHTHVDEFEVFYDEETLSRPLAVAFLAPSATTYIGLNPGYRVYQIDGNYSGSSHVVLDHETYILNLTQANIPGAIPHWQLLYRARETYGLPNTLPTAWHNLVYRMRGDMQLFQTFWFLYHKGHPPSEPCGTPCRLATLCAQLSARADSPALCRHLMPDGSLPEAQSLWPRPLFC
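Fluorogenic HMU-PC substrate (9 uM final) is turned over by placental ASM in 60 min at 37 C after a 10 min compound preincubation. Reaction ended by alkaline stop (pH 10), with fluorescence read at 386/447 nm.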
DT40 TDP1 CPT: qHTS for Inhibitors of human tyrosyl-DNA phosphodiesterase 1 (TDP1): qHTS in cells in presence of CPT; chicken DT40 Tdp1-/-;hTDP1 cells + 20 nM CPT, ATP luminescence, 48 h; AID 686979, 2013; Potency, µM (doses to about 46.2 µM), inactives show top-dose activity change, negative = growth inhibition, most hits filed as inhibitors; 420,000 tested, 12% active; also: potency is read from the fitted curve at half-maximal effect; % is scaled to controls: 0 for no effect and ±100 for the full control effect; nearly all actives have a fitted effect of over 55% in size
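Cell growth measured by CellTiter-Glo luminescence after a minimum 48 h, 37 C compound exposure with 20 nM CPT in Tdp1-knockout DT40 cells stably expressing hTDP1, seeded 400/well; qHTS titration format.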
TGFb SMAD3 inh: qHTS for Inhibitors of TGF-b. HepG2 CAGA-GFP TGF-b/SMAD3 reporter, GFP fluorescence, 18 h; TGF-beta stimulated, 500 pg/mL final. Potency, µM (titrated, usually from 46.1 µM), for inactives: at the highest dose activity, negative = inhibition, actives largely listed as inhibitors. 410,000 tested, 1.2% active; also: potency is read from the fitted curve at half-maximal effect; % is scaled to controls: 0 for no effect and ±100 for the full control effect; nearly all actives have a fitted effect of over 65% in size
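Cell-based qHTS in HEPG2 carrying a CAGA-GFP Smad reporter; compounds added before 500 pg/mL final TGF-beta, 18 h incubation at 37 degrees C, GFP fluorescence quantified per cell by imaging cytometry.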
HepG2 viability: qHTS for Inhibitors of TGF-b: Cytotox Counterscreen | Potency, µM (series often up to 46.1 µM), for inactives: top-dose activity change, negative = cytotoxicity, actives largely listed as cytotoxic | AID 588856, 2011 | HepG2 CAGA-GFP viability, ATP luminescence, 18 h | 410,000 tested, 0.76% active; also: potency is read from the fitted curve at half-maximal effect
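CellTiter-Glo luminescence gave cytotoxicity after 18 hours at 37 degrees C. The cells were HepG2 CAGA-GFP in 1% FBS DMEM, stimulated with 500 pg/mL TGF-beta after compound addition. %Activity was normalised to no-cell wells (complete cell-killing) and DMSO (no toxicity), and curves were fitted and classified.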
* hit, by the source's call; i = inactive; u = inconclusive; x = no result given. Unless noted, calls follow the shape of the dose curve; as a rule, active = well fitted curve in the direction sought with a large enough effect; inconclusive = small, poorly fitted or top-dose-only effect, or another doubt; inactive = no such curve, though single readings can be large; an effect the other way counts as inactive or inconclusive.

SMILES | IL1B secr inh | TDP1 cell noCPT | S-ASM inh | DT40 TDP1 CPT | TGFb SMAD3 inh | HepG2 viability
COc1cccc(NC(=O)CCC2CCN(C(=O)c3cccc(NC(C)=O)c3)CC2)c1 | 2 | 2% | 0% | 0% | -12% | 0%
CN1CCN(c2nc3c(c(=O)[nH]c(=O)n3C)n2Cc2ccc([N+](=O)[O-])cc2)CC1 | 2 | -12% | 1% | 3% | 11% | 3%
Nc1nc2c(ncn2[C@@H]2O[C@H](CNS(=O)(=O)N3CCCC3)[C@@H](O)[C@H]2O)c(=O)[nH]1 | 0 | 0% | x | 0% | 6% | -29%
CNc1nc(Nc2ccc([N+](=O)[O-])cc2)nc(OCC(F)(F)F)n1 | -29 | -7% | 0% | -12% | 2% | 4%
c1ccc(COc2ccc(CNCc3cccnc3)cc2)cc1 | -63* | u | -4% | -17% | -31% | -35%
O=C(O)CCn1c(C2CCCCC2)nc2ccccc21 | 4 | 6% | 4% | 0% | -1% | 0%
CC(C)c1ccc(N2C(=O)CS(=O)(=O)C23C(=O)N(Cc2cccc(F)c2)c2ccccc23)cc1 (stereo not drawn) | x | u | x | u | -2% | -28%
COc1ccc(CNC(=O)CCC2N=C3c4ccccc4N=C(SCc4ccccc4F)N3C2=O)cc1 (stereo not drawn) | x | u | x | u | -3% | -16%
COc1ccc(NC(=O)Cn2nnc(-c3ccccc3NC(=O)c3ccco3)n2)cc1 | -2 | 2.6µM* | 0% | 2.9µM* | 10% | -34%
CCCn1c(C)cc(C(=O)COC(=O)c2cc(S(=O)(=O)NCC(C)C)c(Cl)cc2Cl)c1C | -3 | 15µM* | -2% | u | 0% | -4%
Cc1cc(N=Nc2c(O)c3ccccc3[nH]c2=O)ccc1N=Nc1ccc(C(=O)N(C)C)cc1 | 26 | 7.3µM* | -1% | 10µM* | 13µM* | -75%
Cc1ccc2cc(CN(Cc3ccco3)C(=S)NCC3CCCO3)c(=O)[nH]c2c1C (stereo not drawn) | -26 | 26µM* | 0% | 18µM* | -2% | 1%
O=C(Nc1ccccc1Cl)c1ccccc1CC(O)(c1ccccc1)c1ccccc1 | -21 | u | x | u | -5% | -10%
O=C(OCc1ccccc1)N1CCOCCN(C(=O)OCc2ccccc2)CCOCC1 | -5 | 26µM* | 13% | 26µM* | 1% | 0%
CN1C(=O)CS/C1=N\NC(=O)COc1cccc2cccnc12 | -13 | 0% | -1% | 9% | -28% | -27%
CCOc1cc(C(=O)Nc2cc(C)ccn2)cc(OCC)c1OCC | -2 | u | 0% | 18µM* | -1% | -19%
COc1ccc(S(=O)(=O)Nc2cccc(-c3ccc(N4CCCC4)nn3)c2)cc1OC | x | -26% | x | -28% | u | -28%
O=C1CCCCC1C(Nc1ccc(Br)cc1)c1ccccc1 (stereo not drawn) | -72* | 1% | -12% | 2% | -4% | -13%
CCCCOc1ccc(C(=O)NCC(=O)NCC(c2ccc(F)cc2)N2CCOCC2)cc1 (stereo not drawn) | -14 | u | -3% | u | -11% | -19%
CC(NC(=O)Cc1ccccc1)C(c1ccccc1)N1CCOCC1 (stereo not drawn) | -64* | -16% | 3% | -15% | 1% | -4%
CC(C)c1nnc(NC(=O)CSc2nnc(-c3ccco3)o2)s1 | 35 | 0% | 0% | -3% | u | 8%
COc1ccc(N(C)S(=O)(=O)c2cccc(C(=O)Nc3nc(C)cs3)c2)cc1 | 0 | -54% | -7% | -57% | -8% | -18%
CCOC(=O)c1ccc(NC(=O)C2CCCN(c3ncnc4onc(-c5ccc(F)cc5)c34)C2)cc1 (stereo not drawn) | x | 15µM* | x | 21µM* | u | -26%
O=C(NCCCN1CCOCC1)c1ccc(CSc2ccc(Cl)cc2)cc1 | -62* | 21µM* | -5% | 26µM* | -34% | -30%
Cc1ccc(S(=O)(=O)N(CC(=O)NCc2ccco2)C2CCCCC2)cc1 | 3 | -22% | -1% | u | -12% | -1%
SMILES | IL1B secr inh | TDP1 cell noCPT | S-ASM inh | DT40 TDP1 CPT | TGFb SMAD3 inh | HepG2 viability
Cc1cccc(C)c1NS(=O)(=O)c1ccc(NS(=O)(=O)c2ccc3c(c2)OCCO3)cc1 | x | u | x | u | -10% | -16%
COc1ccc(NC(=O)C(C)N2Cc3ccccc3C2=O)cc1OC (stereo not drawn) | x | 0% | x | -3% | 23% | 1%
Cc1ccc(-c2csc(NC(=O)CSc3nc4ccccc4c(=O)n3CCCN(C)C)n2)cc1 | -97* | 15µM* | u | 10µM* | u | -103%
CC[C@H]1CCCCc2ccccc2[C@@H](C(=O)C[C@@H](O)CC(C)=O)OC1=O | 36 | u | 5% | 15µM* | -13% | 6%
CN(Cc1ccccc1)C(=O)c1ccc(NC(=O)Cc2ccc(NC(=O)C3CCN(C(=O)C4CCCCC4)CC3)cc2)cc1 | 29 | 16µM* | -4% | 23µM* | 5% | -14%
O=C(NCCCN1CCOCC1)c1ccc(Sc2ccc(F)cc2)c([N+](=O)[O-])c1 | -28 | 16µM* | -6% | u | -4% | -11%
CCCS(=O)(=O)c1ncc(Cl)c(C(=O)Nc2sc3c(c2C(=O)NCC)CCCC3)n1 | x | 0.79µM* | x | 1µM* | u | -15%
COC(=O)c1ccc(CSc2nnc(CS(=O)Cc3ccc(Br)cc3)n2-c2ccccc2)cc1 (stereo not drawn) | -11 | 13µM* | -7% | 7.3µM* | u | -39%
COC(=O)/C=C/c1ccccc1CN1[C@@H](CC(=O)OC)c2ccccc2S1(=O)=O | 15 | -9% | 2% | -24% | 9% | 19%
O=C(NCc1ccc(Cl)cc1)c1ccc2oc(=O)n(Cc3ccccc3)c2c1 | x | u | x | 21µM* | u | -13%
Cc1cccc(NS(=O)(=O)c2ccc(C)c(C(=O)N(C)C)c2)c1 | -2 | 2% | 3% | -29% | 13% | -16%
COc1ccc(NC(=O)c2cc3c(s2)CCC(C)C3)cc1S(=O)(=O)N1CCOCC1 (stereo not drawn) | 0 | 21µM* | -2% | u | u | -22%
